Hits are enriched below; roughly 5.3% of the tested compounds scored in any of these assays.
HCV inhibitor = HCV inhibition; Huh7.5.1 HCVcc-Cre infection, luciferase reporter, 44 h; 340,000 tested, 3.4% active; AID 651820; Potency, µM (top dose mostly 41.8 µM), for inactives: at the top dose activity change, negative = inhibition, actives largely listed as inhibitors; active means well fitted inhibition curve with a large enough effect; inconclusive means small, poorly fitted or top-dose-only effect, or another doubt; inactive means no such curve, though single readings can be large or run the other way
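Whole-lifecycle infectious HCVcc-Cre system; cells 1,000/well, compound then virus (~0.5 moi) added 4 h after plating, 44 h culture. Luciferase read 15 sec following 15 min substrate incubation, room temp.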
LASV entry inh = inhibitors of Lassa virus binding or cell entry. AID 540256. Lassa virus pseudotype entry inhibition, cell reporter. 300,000 tested, 1.2% active. Potency, µM (top dose mostly 37.9 µM), inactives show at the highest dose activity change, negative = inhibition, hits mostly inhibitors; calls by dose curve; tested in HEK293 cells; further: nearly all actives have a fitted effect of over 50% in size
Vaccinia mCherry = inhibitors of vaccinia virus infection (mCherry reporter signal) | Vaccinia virus mCherry reporter infection, fluorescence | Potency, µM (top dose mostly 36.5 µM), without a hit: at the highest dose activity change, negative = inhibition, usual class: inhibitors | 310,000 tested, 0.63% active; calls by dose curve; tested in A549 cells; further: nearly all actives have a fitted effect of over 35% in size
MARV entry inh = Marburg virus entry inhibition. Marburg virus pseudotyped entry inhibition, cell reporter. Potency, µM (top dose mostly 37.8 µM), for the others: top-dose activity change, negative = inhibition, most hits filed as inhibitors. 300,000 tested, 1.8% active; calls by dose curve; tested in HEK293 cells
FMDV inh = blocks foot and mouth disease virus. 410,000 tested, 1.2% active. FMDV antiviral cell-based qHTS. Potency, µM (doses to about 57.9 µM), inactives show top-dose activity change, negative = inhibition, usual class: inhibitors. AID 1159524; calls by dose curve; tested in HEK293T cells; further: read-out not given here; nearly all actives have a fitted effect of over 45% in size
Vaccinia Venus = vaccinia inhibition (Venus reporter). Vaccinia virus Venus reporter expression, fluorescence. Potency, µM (series often up to 36.5 µM), for the others: at the highest dose activity change, negative = inhibition, hits mostly inhibitors. 330,000 tested, 0.46% active. AID 720580; calls by dose curve; tested in A549 cells; further: nearly all actives have a fitted effect of over 30% in size
* hit, by the source's call; i = inactive; ? = inconclusive; . = not tested or not shown; ! = a repeat was not active; [ ] = dose if it differs, or a comment. On the % scale 0 is the no-effect control and ±100 the full control effect; potency means the concentration at half of the fitted maximal effect.

SMILES	HCV inhibitor	LASV entry inh	Vaccinia mCherry	MARV entry inh	FMDV inh	Vaccinia Venus
COCCNC(=O)Cn1c(=O)n(CCCC(=O)NCc2ccc3c(c2)OCO3)c(=O)c2sccc21	-12%	4.5µM*	-4%	?	5%	1%
COc1ccc(CN(C)CC(O)COC(c2ccccc2)c2ccccc2)c(OC)c1OC (stereo not given)	16µM*	?	?	?	?	-8%
O=C(Nc1ccc([N+](=O)[O-])cc1)Nc1nc(-c2ccc(Cl)s2)cs1	?	?	?	?	?	5.6µM*
Cc1cccc(CS(=O)(=O)c2ncc(Cl)c(C(=O)NCc3ccccc3)n2)c1	?	?	-18%[7.34 µM]	4.5µM*	32µM*	-17%[7.34 µM]
Cc1ccc(C(=O)NNc2c3ccccc3nc3ccccc23)cc1	11µM*	-13%[46.1 µM]	-18%	?	-27%	?
CCOc1ccc(-n2c(SCc3cc(=O)oc4cc(C)ccc34)nnc2-c2cccnc2)cc1	?	-10%	-26%	-1%	10%	-19%
Cc1[nH]nc(-c2cccnc2)c1N=NN(C)C	?	?	?	7.1µM*	?	?
O=C(Nc1cccc(Br)c1)c1ccc(CN2CCc3ccccc3C2)cc1	2.2µM*	.	.	.	?	.
CC[C@H](CO)Oc1cc(NCc2ccc(Cl)c(Cl)c2)c2ncn(C(C)C)c2c1	11µM*	.	-14%	.	-29%	-23%
O=C(CN1C(=O)CCSc2ccc(S(=O)(=O)N3CCCC3)cc21)Nc1cccc(F)c1	.	2%[46.1 µM]	-7%[7.34 µM]	.	-11%	-4%[7.34 µM]
O=C(CC1Oc2ccccc2NC1=O)NCc1ccccc1 (stereo not given)	-14%	.	i	.	-26%	-2%
COc1cccc2c1C(=O)c1c(O)c3c(c(O)c1C2=O)C[C@@](O)(C(C)=O)C[C@@H]3O[C@H]1C[C@H](N)[C@H](O)[C@H](C)O1	6.3µM*!	?	228%	0.23µM*	-15%	i
COc1ccc(N(CC(O)Cn2c3ccccc3c3ccccc32)S(=O)(=O)c2ccccc2)cc1 (stereo not given)	?	-4%	.	?	?	?
CCOc1ccc(CNc2nc3nc(C)c(Cc4ccccc4)c(=O)n3[nH]2)cc1	.	22%[46.1 µM]	0%	?	-9%	-11%
COc1ccc2c(c1)CC(C(=O)NCCN1CCN(c3cccc(Cl)c3)CC1)CO2 (stereo not given)	.	-18%[46.1 µM]	-12%	.	0%	-9%
CNC(=O)N(O)C1N(/N=C/c2cc(Br)ccc2O)C(=S)SC1(C)C (stereo not given)	11µM*	.	-6%	.	26%	-21%
N#Cc1cc([N+](=O)[O-])c2sc(C(N)=O)[n+]([O-])c2c1	.	?	.	-22%	.	.
COc1ccc2cc(C(=O)C3CCCN(Cc4cccc(C)n4)C3)ccc2c1 (stereo not given)	?	?	?	22µM*	?	?
COc1ccc(NC(=O)c2c(-c3ccccc3Cl)noc2C)c(OC)c1	-29%	?	i	15µM*	-1%	-6%
Cc1cc(C(=O)NCC2CCC3(CCN(Cc4cc(F)ccc4F)CC3)O2)n(C)n1 (stereo not given)	.	.	-20%	.	0%	-11%
Cc1ccc(S(=O)(=O)c2ccc([N+](=O)[O-])cn2)cc1	?	?	?	4µM*	25µM*	-26%
CC(=O)n1cc(N(C(=O)CCl)c2ccccc2)c2ccccc21	1µM*	?	-20%	?	14µM*	-12%
O=S1(=O)C=C[C@@H](CO)N1Cc1ccc(Br)cc1	.	.	18%	.	-14%	1%
Cn1c(C(=O)NCc2cccc(Cl)c2)cc2oc3ccccc3c21	.	?	-21%	?	-1%	25%
Cc1ccccc1C(=O)NNc1ncnc2c1cnn2-c1cccc(Cl)c1	.	?	-11%	.	-15%	1%
SMILES	HCV inhibitor	LASV entry inh	Vaccinia mCherry	MARV entry inh	FMDV inh	Vaccinia Venus
Cc1nc(OCc2ccccc2)c2ccccc2n1	?	?	.	?	?	-16%
COc1ccc(CCN=C(N)C(C)c2ccccc2)cc1OC (stereo not given)	-7%	2%	-12%	-3%	-19%	-3%
COc1ccc(N/C=C2\CCOC2=O)cc1	16%	-2%	.	-13%	28%	.
COCCOc1ccc(C(F)(F)F)cc1Nc1nc2ccccc2o1	14µM*	-16%	?	15%	2%	-23%
Clc1ccccc1-c1nn2c(-c3ccncc3)nnc2s1	?	?	-21%	7.3µM*	-7%	-26%
COC(=O)c1c(NC(=O)C(=O)NCCCN2CCOCC2)sc2c1CCCC2	22µM*	.	.	.	-32%	.
C=CCc1cccc(/C=N/NC(=O)C(C)Nc2cccc(C)c2)c1O (stereo not given)	?	11µM*	?	?	-13%	-17%
COc1cc(C(=S)N2CCOCC2)cc(OC)c1OC(=O)c1ccccc1[N+](=O)[O-]	16µM*	?	i	14%[46.1 µM]	-24%	-24%
COC(=O)c1ccc(-c2nc3ccccc3[nH]2)cc1	-5%	7.3µM*	-26%	1.8µM*	-79%	-24%
CN1C(=O)C(=Cc2cn(CC(=O)N3CCCC3)c3ccccc23)C(=O)N(C)C1=O	7%	1%[46.1 µM]	-9%	1%[46.1 µM]	23%	11%
Cc1cccc(N2CCN(C(=O)c3cn(C)c(=O)c4c3c3ccccc3n4C)CC2)c1C	?	6.5µM*	.	?	-3%	.
CCc1cc(=O)oc2c3c(cc(OCC(=O)NCc4ccco4)c12)OC(C)(C)CC3	1.3µM*	.	-7%	.	?	2%
COc1cccc(CN(C)C(=O)c2cnn(-c3nccc(-c4ccc5c(c4)OCO5)n3)c2C)c1	.	.	-10%	.	53%	-2%
Cc1c(C#N)c(N)nc2c3c(sc12)NC(=O)CC3c1ccccc1 (stereo not given)	-2%	1%	-13%	?	-10%	-8%
CC[C@]12c3[nH]c4ccccc4c3CCN1C(=O)C(CC(=O)NCC13CC4CC(CC(C4)C1)C3)C[C@@H]2C(=O)N1CCN(C(=O)c2ccco2)CC1 (stereo not given in full)	11µM*	.	i	.	?	?
